pS6 MEF inh: Acumen qHTS Assay for Inhibitors of the mTORC1 Signaling Pathway in MEF (Tsc2-/-, p53-/-) Cells: Sytravon | AID 493208, 2011 | Potency, µM (doses to about 38.3 µM), for the others: top-dose activity change, negative = inhibition, usual class: inhibitors | Tsc2-/- p53-/- MEF, phospho-rpS6 immunofluorescence/PI, 24 h | 44,000 compounds, 0.78% hits;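 note: potency is the fitted concentration of half-maximal effect; plate controls were DMSO for no effect and rapamycin for full effect; nearly all actives have a fitted effect of over 50% in size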
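Read-out: phospho-S6 Alexa-488 intensity over PI intensity per well, scored as % active cells using thresholds from rapamycin (7.5 nM) and DMSO controls. Tsc2-/-, p53-/- MEFs exposed to compound for 24 h; PI cell count recorded as viability.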
p53null 39C kill: qHTS Screen for Compounds that Selectively Target Cancer Cells with p53 Mutations: Cytotoxicity of p53 Null Cells at the Nonpermissive Temperature; H1299 p53-null (neo) cells, 39C, ATPlite viability, 24 h; Potency, µM (top dose mostly 46.1 µM), for the others: at the highest dose activity, negative = cell killing, most hits filed as cytotoxic; 55,000 compounds, 0.97% hits;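 note: potency is the fitted concentration of half-maximal effect; 0% = DMSO only and -100% = full killing by 100 µM tamoxifen; nearly all actives have a fitted effect of over 50% in size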
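H1299 lung cancer cells, p53-null (H1299-neo) or expressing p53 A138V (H1299-p53A138V), were plated overnight at 37C, then exposed to compounds at up to 46 uM for 24 hr at 39C. Viability was read by ATP-based luminescence.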
p53null 32C kill: qHTS Screen for Compounds that Selectively Target Cancer Cells with p53 Mutations: Cytotoxicity of p53 Null Cells at the Permissive Temperature. 55,000 compounds, 0.62% hits. Potency, µM (top dose mostly 46.1 µM), for inactives: top-dose activity change, negative = cytotoxicity, actives largely listed as cytotoxic. H1299-neo p53 null cells, ATP luminescence, 24 h, 32C;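 note: potency is the fitted concentration of half-maximal effect; 0% = DMSO only and -100% = full killing by 100 µM tamoxifen; nearly all actives have a fitted effect of over 55% in size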
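H1299-neo (p53-null) cells, 600/well, were pre-incubated overnight at 37C, then exposed to compounds at up to 46 uM for 24 hr at 32C. Viability was measured as ATP content by luminescence, and AC50 values came from Hill fits.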
OvCa metastasis: Primary qHTS assay for Inhibitors of ovarian cancer metastasis using an organotypic tumor microenvironment (TME) model | SKOV3ip1-GFP adhesion/invasion on 3D omental model, fluorescence | Potency, µM (top dose mostly 45.8 µM), inactives show top-dose activity change, negative = inhibition, usual class: inhibitors | 46,000 compounds, 0.1% hits | AID 1963576, 2024;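 note: potency is the fitted concentration of half-maximal effect; plate controls were DMSO wells for no effect and tomatine positive control wells for full effect; nearly all actives have a fitted effect of over 65% in size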
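A 3D layer of primary human omental fibroblasts, mesothelial cells, fibronectin and collagen I, grown 48 hr, received SKOV3ip1-GFP cells in serum-free medium plus compounds at 0.36-46 umol/L. After 2 hr RT and 16 hr 37 C, fixed adherent GFP cells were counted; normalized to DMSO and tomatine.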
S16 F2sN tox: Cell viability qHTS assay in S16 Pmp22-F2sN cells; Potency, µM (series often up to 57.5 µM), without a hit: top-dose activity change, negative = cytotoxicity, actives largely listed as cytotoxic; 43,000 compounds, 0.48% hits; S16 Pmp22-F2sN Schwann cells viability, CellTiter-Glo, 24 h; AID 1508642, 2021; note: potency is the fitted concentration of half-maximal effect; % is set by controls: 0 for no effect and ±100 for the full control effect; nearly all actives have a fitted effect of over 65% in size
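CellTiter-Glo counter-screen, qHTS, 1536-well. Cells: S16(c9) Pmp22-F2sN, 500-1,000/well in DMEM + 10% FBS. Cpd 23 nL pin transfer, 24 h, 37C/5% CO2. Read: luminescence, CCD imager.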
PMP22 txn prim: Cell-based coincidence reporter assay to measure PMP22 gene transcription in S16 Pmp22-F2sN cells - Primary screen | Potency, µM (series often up to 57.5 µM), for inactives: at the highest dose activity change, negative = inhibition, actives largely listed as inhibitors | 43,000 compounds, 2% hits | S16 Pmp22-F2sN Schwann cells (luciferase reporters placed in the Pmp22 gene), FLuc/NLuc coincidence luminescence, 24 h; active = clear falling dose curves in both reporters; inconclusive = both reporters move, but less clearly or upward; inactive = either reporter flat; the % is the NLuc reporter signal; note: potency is the fitted concentration of half-maximal effect; % is set by controls: 0 for no effect and ±100 for the full control effect
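Luminescent read-out of sequential FLuc and NLuc signals from a reporter embedded in the Pmp22 3' UTR of S16 Schwann cells, taken after 24 h compound exposure at 37C; compounds reducing both signals score as inhibitors of expression.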
NLuc saturating: Biochemical NLuc saturation counterscreen for small molecule modulators of PMP22 gene expression - Nano-Glo assay; shares compounds with PMP22 txn prim; Secreted NLuc enzyme (filtered S16 cell medium), Nano-Glo luminescence; Potency, µM (series often up to 57.5 µM), for the others: at the highest dose activity change, negative = inhibition, hits mostly inhibitors; 690 compounds, 4% hits; note: potency is the fitted concentration of half-maximal effect; % is set by controls: 0 for no effect and ±100 for the full control effect
NLuc Km counter: Biochemical coelenterazine-based NLuc counterscreen for small molecule modulators of PMP22 gene expression - Km assay; shares compounds with PMP22 txn prim; secreted NLuc enzyme, coelenterazine luminescence, Km conditions; Potency, µM (series often up to 57.5 µM), for the others: at the top dose activity change, negative = inhibition, most hits filed as inhibitors; AID 1508639, 2021; 690 compounds, 5% hits; note: potency is the fitted concentration of half-maximal effect; % is set by controls: 0 for no effect and ±100 for the full control effect
FLuc counter: Biochemical FLuc counterscreen for small molecule modulators of PMP22 gene expression; Potency, µM (highest dose often 57.5 µM), for inactives: top-dose activity, negative = inhibition, hits mostly inhibitors; shares compounds with PMP22 txn prim; purified P. pyralis FLuc, luminescence, 10 min; 690 tested, under 10 active; note: % of control where 0% means no effect
Target sequence (P08659 whole entry, looked up): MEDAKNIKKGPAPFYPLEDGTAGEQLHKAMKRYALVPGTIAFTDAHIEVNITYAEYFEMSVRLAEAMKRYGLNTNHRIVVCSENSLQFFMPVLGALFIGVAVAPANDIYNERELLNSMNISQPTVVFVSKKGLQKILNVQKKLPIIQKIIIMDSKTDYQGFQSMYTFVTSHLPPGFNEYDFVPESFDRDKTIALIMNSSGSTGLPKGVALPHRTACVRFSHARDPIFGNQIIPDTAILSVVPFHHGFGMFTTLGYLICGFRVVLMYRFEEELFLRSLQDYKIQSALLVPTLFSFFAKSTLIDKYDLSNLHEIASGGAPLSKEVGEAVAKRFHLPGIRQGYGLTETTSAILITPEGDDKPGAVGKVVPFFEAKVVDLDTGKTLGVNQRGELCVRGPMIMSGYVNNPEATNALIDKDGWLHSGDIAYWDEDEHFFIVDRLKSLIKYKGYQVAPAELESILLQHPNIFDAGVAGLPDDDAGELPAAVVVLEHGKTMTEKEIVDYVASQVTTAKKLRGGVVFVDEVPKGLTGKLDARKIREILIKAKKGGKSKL
S16 F2sN tox cnf: Cell viability qHTS assay in S16 Pmp22-F2sN cells - Confirmatory screen | shares compounds with PMP22 txn prim | S16 Schwann cells viability, CellTiter-Glo ATP luminescence, 24 h | Potency, µM (series often up to 57.5 µM), for inactives: at the highest dose activity change, negative = viability loss, actives largely listed as cytotoxic | 690 compounds, 7% hits; note: potency is the fitted concentration of half-maximal effect; % is set by controls: 0 for no effect and ±100 for the full control effect
PMP22 txn conf: Cell-based coincidence reporter assay to measure PMP22 gene transcription in S16 Pmp22-F2sN cells - Confirmatory screen; shares compounds with PMP22 txn prim; S16 Schwann cells Pmp22-F2sN, dual luciferase, 24 h; Potency, µM (highest dose often 57.5 µM), without a hit: at the top dose activity change, negative = inhibition, actives largely listed as inhibitors; 690 compounds, 22% hits; AID 1508646, 2021; active = clear falling dose curves in both reporters; inconclusive = both reporters move, but less clearly or upward; inactive = either reporter flat; the % is the FLuc reporter signal; note: potency is the fitted concentration of half-maximal effect
The depositor's hits bear a star; i = inactive; ? = inconclusive; . = no result given; [ ] = dose if it differs, or a comment. Rows were chosen to be rich in hits. Some 3% of all compounds tested hit in one or more screens of this group. Unless noted, calls come from the whole dose curve; as a rule, active = well fitted curve in the direction sought with a large enough effect; inconclusive = small, poorly fitted or top-dose-only effect, or another doubt; inactive = no such curve, though single readings can be large; an effect the other way counts as inactive or inconclusive.

SMILES	pS6 MEF inh	p53null 39C kill	p53null 32C kill	OvCa metastasis	S16 F2sN tox	PMP22 txn prim	NLuc saturating	NLuc Km counter	FLuc counter	S16 F2sN tox cnf	PMP22 txn conf
O=C1[C@H](Cc2ccc(O)cc2)N2C(=O)CCN(C(=O)NCc3ccccc3)[C@H]2CN1Cc1cccc2ccccc12	.	.	.	-29%	.	.	.	.	.	.	.
COCCOc1nc(-c2ccc(Cl)c(Cl)c2)n(-c2ccc(NC(=O)CCl)cc2)n1	.	.	.	20%	.	.	.	.	.	.	.
COCCNC(=O)c1nn(-c2ccc(C)cc2)c(=O)c2c1c1ccccc1n2C	2%	1%	8%	3%	?	?	.	.	.	.	.
c1ccc2c(Oc3nc(Nc4ccc(N5CCOCC5)cc4)c4ncn(C5CCCCC5)c4n3)cccc2c1	.	.	.	-11%	.	.	.	.	.	.	.
COC(=O)c1c(C)oc2ccc(N(C(=O)c3ccncc3)S(=O)(=O)c3cc(C)c(C)cc3C)cc12	?	76%	55%	i	?	?	.	.	.	.	.
CN(C)c1ccc(CNC(=O)CCCn2ccc3cc(S(=O)(=O)N4CCCC4)ccc32)cc1	-9%	3%	-3%	-6%	?	?	.	.	.	.	.
COC(=O)c1c(-c2ccc(Cl)cc2)noc1N1CCN(c2cccc(C)c2C)CC1	-18%	22%	-9%	?	?	?	.	.	.	.	.
COc1ccc(CNC(=O)C2CCCN(c3nnc(C)c4c(C)n(-c5ccc(C)cc5)nc34)C2)cc1 (stereo unspecified)	-14%	3%	-1%	-29%	?	17µM*	?	?	-4%	?	?
COc1ccc(NC(=O)N2CCc3c(sc4c3CCCC4)C2c2ccc(F)cc2)cc1 (stereo unspecified)	20%	13%	7%	-1%	?	15µM*	-12%	-13%	2%	?	-30%
CCCCCN1C(C(=O)c2ccccc2)=C(OC(=O)CC)c2ccccc2S1(=O)=O	-18%	?	?	-23%	?	?	.	.	.	.	.
Cc1ccc(C)c(Nc2nn3c(=O)c4cc5c(cc4nc3s2)OCO5)c1	-1%	-16%	-9%	4%	-2%	-44%	.	.	.	.	.
COCCNc1nc2c(c(=O)n(C)c(=O)n2C)n1Cc1c(F)cccc1Cl	-1%	-25%	3%	6%	?	13µM*	1%	-2%	4%	11%	-9%
COc1ccc(-n2nc3c(N4CCCC(C(=O)NCCc5ccccc5C)C4)nnc(C)c3c2C)cc1 (stereo unspecified)	-5%	-7%	-6%	-24%	?	18µM*	?	-2%	10%	?	?
COc1cc(CN2CCN(c3cccc(Cl)c3)CC2)cc(OC)c1OC	.	-25%	7%	.	.	.	.	.	.	.	.
O=C(C=Cc1cccnc1)NCCCCC1CCN(C(=O)c2ccccc2)CC1	.	.	.	4%	.	.	.	.	.	.	.
Cc1ccc(C)c(NC(=O)CSc2c3c(nc4ccc(Cl)cc24)CCCC3)c1	2%	-20%	1%	3%	1%	15µM*	-20%	-7%	5%	0%	?
COc1ccccc1N1CCN(c2ncnc3c2cnn3-c2cc(Cl)ccc2C)CC1	3%	5%	?	-5%	?	8.4µM*	?	?	3%	?	?
Cc1cccc(C(=O)Nc2cccc(C(=O)OCc3cc(=O)n4nc(C(C)C)sc4n3)c2)c1	13%	-6%	0%	30%	-7%	13µM*	2%	0%	?	-15%	30%
Cc1cccc(N2CCN(S(=O)(=O)c3ccc4c(c3)CCCN4C(=O)C3CCC3)CC2)c1C	-10%	3%	-1%	-5%	-19%	16µM*	-8%	3%	9%	-16%	?
Cc1ccc(CNC(=O)c2ccc(Cn3c(=O)c4ccccc4n(CC(=O)Nc4ccc(C)cc4C)c3=O)cc2)cc1	-3%	?	-10%	i	-24%	14µM*	-1%	4%	0%	?	?
